Some test systems named below: HCT-15 colon; HT29 colon; SNB-75 CNS; SNB-19 CNS; U251 CNS; PC-3 prostate; SK-MEL-5 melanoma; UACC-62 melanoma; LOX IMVI melanoma; SK-MEL-28 melanoma; SK-MEL-2 melanoma; EKVX NSCLC; SN12C renal; UO-31 renal; TK-10 renal; ACHN renal; CAKI-1 renal; A498 renal; CCRF-CEM leukemia; MOLT-4 leukemia.
Assay in all cases: NCI-60 one-dose screen, 48 h (100 = growth as untreated, 0 = no growth, -100 = all killed)
Holding throughout (conditions): 10 µM unless noted

This is part of a sample that, as a whole, favours compounds with a hit. Of some 83,000 tested, about 20% had one in any assay.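 Step 1: grow cells in 96-well plates. Step 2: add test compound at a single concentration. Step 3: incubate 48 h. Step 4: record percent growth.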 A number with no mark means an inactive call. Active and inactive are the calls of the source. The calls were made as follows: active = growth percent below 10; inactive = the rest.

On to `Nc1nc(N)c2nc(CNc3ccc(C(=O)CC(CCC(=O)O)C(=O)O)cc3)cnc2n1` (stereo not given), for which the growth in the assay on HCT-15 colon was 33.3%; in the assay on HT29 colon it was 36.7%; in the assay on SNB-75 CNS it was 71.7%; in the assay on SNB-19 CNS, 42.9%; in the assay with U251 CNS, 36.2%; with PC-3 prostate it was 33.6%. Also, the growth with SK-MEL-5 melanoma was 22.8%; in the assay with UACC-62 melanoma it was 26.6%; in the assay on LOX IMVI melanoma, 20.5%; with SK-MEL-28 melanoma it was 68.7%; in the assay on SK-MEL-2 melanoma, -6.72% (active); in the assay with EKVX NSCLC it was 42.8%. For the same compound, the growth was 30.9% in the assay with SN12C renal; 8.63% (active) in the assay on UO-31 renal; 74.7% in the assay with TK-10 renal; 27.2% in the assay with ACHN renal; -3.87% (active) in the assay with CAKI-1 renal; 51.4% with A498 renal. The growth in the assay with CCRF-CEM leukemia was 17.8%; in the assay with MOLT-4 leukemia, 33%.
As to `Cc1cccc2cc(/C=C/C(=O)/C=C/c3ccc(Cl)cc3)c(=O)[nH]c12`, the growth with HCT-15 colon was 43.6%; with HT29 colon it was 7.76% (active); in the assay with SNB-75 CNS, 79.7%; in the assay on SNB-19 CNS it was 49.5%; in the assay on U251 CNS, 10.6%; in the assay with PC-3 prostate, 33.8%. The growth is 91.2% with SK-MEL-5 melanoma; 30.4% in the assay with UACC-62 melanoma; 4.24% (active) in the assay with LOX IMVI melanoma; 75.4% in the assay with SK-MEL-28 melanoma; 91% in the assay on SK-MEL-2 melanoma; 62.5% with EKVX NSCLC. Moreover, the growth in the assay on SN12C renal was 47.6%; in the assay with UO-31 renal, 69.7%; with TK-10 renal, 105%; in the assay on ACHN renal, 60.5%; in the assay with CAKI-1 renal, 91.1%; in the assay on A498 renal, 63.1%. For the same compound, the growth in the assay with CCRF-CEM leukemia is 14.7%; in the assay with MOLT-4 leukemia it was 32.4%.
In the case of `CN(C)C/C=C/C(=O)Nc1cc2c(Nc3ccc(F)c(Cl)c3F)ncnc2cc1OCCOC(F)F`, the growth is 9.17% (active) with HCT-15 colon; 2.75% (active) with HT29 colon; -19.4% (active) with SNB-75 CNS; 36.6% in the assay with SNB-19 CNS; 27.9% with U251 CNS; 11% with PC-3 prostate. The growth with SK-MEL-5 melanoma is 37.5%; with UACC-62 melanoma, 28.9%; with LOX IMVI melanoma it was 15.3%; with SK-MEL-28 melanoma it was 49.4%; with SK-MEL-2 melanoma, 44.1%; in the assay with EKVX NSCLC it was 12.4%. Moreover, the growth is 2.22% (active) in the assay with SN12C renal; 4.31% (active) in the assay with UO-31 renal; 9.78% (active) in the assay with TK-10 renal; -7.73% (active) in the assay on ACHN renal; -15.3% (active) in the assay on CAKI-1 renal; -47.7% (active) with A498 renal. Moreover, the growth with CCRF-CEM leukemia was 26.3%; in the assay on MOLT-4 leukemia it was 4.26% (active).
For the compound `CC(C)(C)c1cc(-c2nc3ccc(N4CCN(CCO)CC4)cc3[nH]2)cc(C(C)(C)C)c1O`, the growth is -14.4% (active) in the assay on HCT-15 colon; 4.47% (active) in the assay with HT29 colon; 67.2% in the assay with SNB-75 CNS; 74% in the assay with SNB-19 CNS; 16% with U251 CNS; 58.3% in the assay on PC-3 prostate. The growth in the assay with SK-MEL-5 melanoma is 74%; with UACC-62 melanoma, 26.7%; in the assay with LOX IMVI melanoma, -35.5% (active); in the assay on SK-MEL-28 melanoma, 61.2%; in the assay on SK-MEL-2 melanoma it was 81.8%; in the assay on EKVX NSCLC, 92.9%. For the same compound, the growth with SN12C renal was 85.8%; in the assay on UO-31 renal, 72.4%; in the assay with TK-10 renal, 87.6%; in the assay on ACHN renal, 89.2%; with CAKI-1 renal it was 63.2%; with A498 renal it was 86.1%. Moreover, the growth is 29.5% with CCRF-CEM leukemia and 32.9% in the assay on MOLT-4 leukemia.
`CC/C=C\C/C=C\C[C@H]1C/C=C2/C(=O)C=C[C@H]2C/C=C\CCC(=O)O1`: the growth in the assay on HCT-15 colon was -14.6% (active); in the assay with HT29 colon, -16.5% (active); in the assay with SNB-75 CNS, 62%; with SNB-19 CNS it was 40.6%; in the assay on U251 CNS it was 2.71% (active); in the assay on PC-3 prostate it was -18.9% (active). Moreover, the growth in the assay on SK-MEL-5 melanoma was -58.4% (active); in the assay with UACC-62 melanoma, -43.6% (active); in the assay with LOX IMVI melanoma, -68.4% (active); in the assay with SK-MEL-28 melanoma, -1.61% (active); with SK-MEL-2 melanoma, 7.15% (active); with EKVX NSCLC, 18.3%. For the same compound, the growth in the assay with SN12C renal was -10.2% (active); in the assay on UO-31 renal, -51.7% (active); in the assay on TK-10 renal, 2.67% (active); with ACHN renal, -63.5% (active); with CAKI-1 renal it was 34.1%; with A498 renal it was 77.7%. Further, the growth in the assay with CCRF-CEM leukemia is 3.86% (active); with MOLT-4 leukemia it was -3.06% (active).
In the case of `CC1CCN(C(=O)CSc2nc3sc4c(c3c(=O)[nH]2)CCCC4)CC1`, the growth in the assay on HCT-15 colon was 102%; with HT29 colon it was 116%; in the assay with SNB-75 CNS it was 99.5%; in the assay with SNB-19 CNS, 106%; in the assay with U251 CNS it was 95.5%; with PC-3 prostate it was 100%. The growth was 91.8% in the assay with SK-MEL-5 melanoma; 105% with UACC-62 melanoma; 86.4% with LOX IMVI melanoma; 125% with SK-MEL-28 melanoma; 80.2% in the assay on SK-MEL-2 melanoma; 98.9% in the assay with EKVX NSCLC. Also, the growth with SN12C renal was 102%; in the assay on UO-31 renal it was 82.6%; in the assay on TK-10 renal, 163%; with ACHN renal it was 101%; with CAKI-1 renal, 96.4%; with A498 renal, 95.8%. Further, the figures for the growth in the assay with CCRF-CEM leukemia and with MOLT-4 leukemia were 74.4% and 98.5%, respectively.
As to `CC(C)N(Cc1ccc(CN(C(=O)CCl)C(C)C)cc1)C(=O)CCl`, the growth in the assay with HCT-15 colon is 0.15% (active); in the assay on HT29 colon it was -49.7% (active); in the assay with SNB-75 CNS, -60.5% (active); in the assay with SNB-19 CNS, 63.2%; in the assay on U251 CNS, -41% (active); in the assay with PC-3 prostate, 29.7%. The growth in the assay with SK-MEL-5 melanoma was 17.9%; in the assay on UACC-62 melanoma, 2.74% (active); with LOX IMVI melanoma it was -61.2% (active); with SK-MEL-28 melanoma it was 33.1%; with SK-MEL-2 melanoma it was 44.9%; in the assay with EKVX NSCLC, 82.6%. Moreover, the growth was 15.4% in the assay with SN12C renal; -83.6% (active) with UO-31 renal; 70.5% in the assay on TK-10 renal; 5.84% (active) with ACHN renal; 33.6% in the assay on CAKI-1 renal; 88.2% with A498 renal. Also, the growth with CCRF-CEM leukemia was -29.4% (active); in the assay with MOLT-4 leukemia it was 8.54% (active).

For the origin of these results see PubChem BioAssay (NCI).
